Consider 6 sequences from article PMC9838217, “Structure of SALL4 zinc finger domain reveals link between AT-rich DNA binding and Okihiro syndrome”.

Assay in all cases: HT-SELEX; high values mean tight binding
What all share (details): protein: recombinant; vector His6-GST; dsDNA, one strand shown

One assay concerns the target T1, SALL4 ZFC4 WT (HT-SELEX) (Mus musculus, UniProt Q8BX22 870-940).
T1 sequence: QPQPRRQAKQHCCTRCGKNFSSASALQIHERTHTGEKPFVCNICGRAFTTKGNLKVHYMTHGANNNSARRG
The gist of the method:
(§1)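 Each canonical k-mer's binding signal is its read fraction expressed as fold change over the initial random library. Reads came from MiSeq sequencing, scanned for 6-mers, after up to 6 triplicate cycles in which purified recombinant mouse SALL4 zinc finger cluster 4 (residues 870–940, 1 µg) bound library DNA (1.5 µg first cycle, 200 ng later) in 100 µl of 10 mM Tris–HCl pH 7.5, 50 mM NaCl, poly(dI-dC), DTT for 10 min at room temperature. Complexes were then Ni2+ bead-captured, washed, PCR-amplified and reselected.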

For assay [1], the target named is T2, SALL4 ZFC4 R900W (HT-SELEX) (Mus musculus, UniProt Q8BX22 870-940, R900W).
T2 sequence: T1 sequence with R31W
In a few lines:
as §1

Assay [2] addresses T3, SALL4 ZFC4 G921D (HT-SELEX) (Mus musculus, UniProt Q8BX22 870-940, G921D).
T3 sequence: T1 sequence with G52D
The gist of the method: as §1

Where a chain is given by its changes, count along the chain named.

ACGTCC: the binding signal with SALL4 ZFC4 WT (HT-SELEX) turned out to be 0.359 ± 0.021 fold-change vs cycle 0; in assay [1] it was 0.454 ± 0.0124 fold-change vs cycle 0; in assay [2] it was 0.562 ± 0.0557 fold-change vs cycle 0.
The like results for GCACAA were, in that order, 0.447 ± 0.00967 fold-change vs cycle 0, 0.507 ± 0.00524 fold-change vs cycle 0 and 0.634 ± 0.0509 fold-change vs cycle 0.
As for AGGATA, the values for the binding signal (with SALL4 ZFC4 WT (HT-SELEX); in assay [1]; in assay [2]) were 1.55 ± 0.0339 fold-change vs cycle 0, 1.69 ± 0.0876 fold-change vs cycle 0 and 1.5 ± 0.15 fold-change vs cycle 0, respectively.
The like results for GCAAGA were, in that order, 0.671 ± 0.0141 fold-change vs cycle 0, 0.766 ± 0.0335 fold-change vs cycle 0 and 0.825 ± 0.0528 fold-change vs cycle 0.
Turning to CCGTAG, the figures for the binding signal (in the assay with SALL4 ZFC4 WT (HT-SELEX); in assay [1]; in assay [2]) were 0.35 ± 0.01 fold-change vs cycle 0, 0.427 ± 0.0139 fold-change vs cycle 0 and 0.516 ± 0.0548 fold-change vs cycle 0, respectively.
Consider AGTAGA, for which the results for the binding signal (in the assay with SALL4 ZFC4 WT (HT-SELEX); in assay [1]; in assay [2]) were 1.33 ± 0.0604 fold-change vs cycle 0, 1.54 ± 0.0844 fold-change vs cycle 0 and 1.41 ± 0.124 fold-change vs cycle 0, respectively.
